“And” between values parts separate entries of the source, which are not always exact repeats. Equal values may be shown once. A number with no mark means an inactive call. Records with an inconclusive call do not appear. The source made the active and inactive calls. Unless noted, calls come from the whole dose curve; as a rule, active = well fitted curve in the direction sought with a large enough effect in the repeat runs; inconclusive = weak or mixed curves; inactive = no such curve, though single readings can be large; an effect the other way counts as inactive or inconclusive.

A short description of experiment [1]: qHTS assay to identify small molecule antagonists of the estrogen related receptor (ERR) signaling pathway from Tox21 library - cell viability counter screen (AID 1224834). Note: nearly all actives have a fitted effect of over 30% in size. Note: potency is the fitted concentration of half-maximal effect. The method in brief: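 Compounds in DMSO were pinned onto ERR cells that had been incubated for 6 h, and the plates were held at 37 C for 17.5 h. CellTiter-Fluor reagent was then added and fluorescence was measured after 30 min.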
A general note: qHTS replaces the single test concentration by a dilution series.

Experiment [2] concerns the target Luciferin 4-monooxygenase (Photinus pyralis) (UniProt P08659). The experiment is described as follows: qHTS assay to identify small molecule inhibitors of firefly luciferase (AID 1224835). Note: nearly all actives have a fitted effect of over 25% in size. Note: potency is the fitted concentration of half-maximal effect. In a few lines: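 Inhibition of purified Photinus luciferase is measured by luminescence. Substrate levels (D-luciferin, ATP) sit at their KM values. Each compound is tested in a concentration series.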

A short description of experiment [3]: qHTS assay to identify small molecule agonists of the constitutive androstane receptor (CAR) signaling pathway - cell viability counter screen (AID 1224836). Note: nearly all actives have a fitted effect of over 45% in size. Note: potency is the fitted concentration of half-maximal effect. The method in brief: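 Counter screen multiplexed with the CAR reporter readout: HepG2 cells co-transfected with hCAR and the CYP2B6-2.2kb construct receive a 15-concentration compound series and 0.75 uM PK11195 (final), then CellTiter-Fluor fluorescence is read after 23 h.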

Experiment [4] has as its target Nuclear receptor subfamily 1 group I member 3 (Homo sapiens) (UniProt Q14994). Kind of experiment: qHTS assay to identify small molecule antagonists of the constitutive androstane receptor (CAR) signaling pathway (AID 1224838).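 Note: HepG2 cells stably expressing hCAR with CYP2B6 luciferase reporter stimulated by CITCO; nearly all actives have a fitted effect of over 40% in size.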 Note: potency is the fitted concentration of half-maximal effect. In a few lines:
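Luminescence from a CYP2B6-2.2kb promoter reporter in hCAR-expressing HepG2 cells reflects CAR signaling. Cells received compounds at 15 concentrations and 50 nM CITCO (final), then incubated 24 h at 37 C/5% CO2.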

A short description of experiment [5]: qHTS assay to identify small molecule antagonists of the estrogen related receptor signaling pathway with the pleiotropic PPARgamma coactivator (PGC) from Tox21 10K library - cell viability counter screen (AID 1224840; active = well fitted cell-killing curve with a large enough effect in the repeat runs, not every such curve was filed as active; note: nearly all actives have a fitted effect of over 40% in size; note: potency is the fitted concentration of half-maximal effect). The method in brief: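 Cell viability is measured by CellTiter-Fluor fluorescence in PGC/ERR cells that receive compounds after a 6-hour attachment period and are then incubated 17.5 hours at 37 C.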

The nature of experiment [6]: qHTS assay to identify small molecule antagonists of the estrogen related receptor signaling pathway with the pleiotropic PPARgamma coactivator (PGC) from Tox21 10K library (AID 1224841; call rule not given here; note: actives are mostly falling curves and most rising ones were filed inactive; nearly all actives have a fitted effect of over 50% in size; note: potency is the fitted concentration of half-maximal effect). The method in brief: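 Cells stably carrying the PGC/ERR reporter, seeded at 2,000 per well, received pin-transferred compounds 6 h post-plating. Exposure lasted 18 h at 37 C. Signal: One-Glo luminescence.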

Experiment [7] can be described thus: qHTS assay to identify small molecule agonists of the estrogen related receptor signaling pathway with the pleiotropic PPARgamma coactivator (PGC) from Tox21 10K library (AID 1224842). Note: nearly all actives have a fitted effect of over 15% in size. In a few lines:
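Luminescence from One-Glo (30 min, room temperature) measured after PGC/ERR cells had 18 h at 37 C with pinned compound (23 nL in DMSO). Cells had been seeded at 2,000 per well and pre-incubated 6 h.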

Experiment [8] is described as follows: qHTS assay to identify small molecule antagonists of the estrogen related receptor (ERR) signaling pathway from Tox21 library (AID 1224848). Note: nearly all actives have a fitted effect of over 50% in size. Note: potency is the fitted concentration of half-maximal effect. In a few lines: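 ERR cell line, 2,000 cells/well. 6 h settle, then compound (DMSO) added; 18 h at 37 C; ONE-Glo luminescence after 30 min RT.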
Experiment [9] can be described thus: qHTS RealTime-Glo MT Cell Viability Assay in HepG2 cells - 24 hour (AID 1224867). Note: nearly all actives have a fitted effect of over 50% in size. Note: potency is the fitted concentration of half-maximal effect. In a few lines: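 Cell number in HepG2 cultures estimated from NanoLuc luminescence generated by metabolic reduction of a prosubstrate by living cells. The homogeneous, nonlytic format allowed repeated reads at 0, 8, 16, 24, 32 and 40 h of compound exposure.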
Experiment [10] is described as follows: A CellTox Green Cytotoxicity Assay to monitor cytotoxicity in HEK293 cells - 0 hour (AID 1224869). Note: nearly all actives have a fitted effect of over 50% in size. The method in brief: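 Dead-cell fluorescence measured kinetically: asymmetric cyanine dye, HEK293, 600 cells/well, 5 h settle, 23 nL cpd/DMSO, 37 C, reads 0–40 h every 8 h.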
The target of experiment [11] is Nuclear receptor subfamily 1 group I member 3 (Homo sapiens) (UniProt Q14994). Kind of experiment: qHTS assay to identify small molecule agonists of the constitutive androstane receptor (CAR) signaling pathway (AID 1224839). Note: nearly all actives have a fitted effect of over 15% in size. Note: potency is the fitted concentration of half-maximal effect. The method in brief:
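A 15-concentration quantitative screen uses HepG2 cells co-transfected stably with human CAR and CYP2B6-2.2kb reporter. Treatment lasts 24 h with 0.75 uM PK11195 final present; ONE-Glo luminescence is the signal.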

Experiment [12] is described as follows: qHTS assay to identify small molecule agonists of H2AX (AID 1224845; active = well fitted activation curve with a large enough effect in the signal ratio in the repeat runs, not every such curve was filed as active; the % refers to the signal ratio; note: potency is the fitted concentration of half-maximal effect). The method in brief: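 Phospho-H2AX Ser139 measured by HTRF (ex 320 nm; em 665 and 620 nm) after 24 hr antibody incubation. Compounds, 15 concentrations, 0.76% DMSO, were applied to CHO-K1 cells for 3hr at 37C before lysis.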
Experiment [13] can be described thus: qHTS assay to identify small molecule agonists of H2AX - cell viability counter screen (AID 1224847; calls by dose curve; note: nearly all actives have a fitted effect of over 30% in size; note: potency is the fitted concentration of half-maximal effect). The method in brief: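 We seed wild-type CHO-K1 cells overnight, treat them for 3 hr at 37C with compounds in 15-concentration series, and quantify remaining viability by CellTiter-Glo luminescence.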
Experiment [14] deals with Thyrotropin receptor (Homo sapiens) (UniProt P16473). Kind of experiment: qHTS assay to identify small molecule agonists of the thyroid stimulating hormone receptor (TSHR) signaling pathway (AID 1224843; calls by dose curve; note: nearly all actives have a fitted effect of over 45% in size; note: potency is the fitted concentration of half-maximal effect). The method in brief:
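A cell-based cAMP HTRF format was run in TSHR-transfected HEK293 cells, 800 per well. Treatment: 30 min, room temperature. Detection: 1 h with labelled cAMP and anti-cAMP cryptate. Concentration-response over 15 points, three replicates.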

Experiment [15] is described as follows: qHTS assay to identify small molecule agonists of the hypoxia (HIF-1) signaling pathway - cell viability counter screen (AID 1224844; calls by dose curve; note: nearly all actives have a fitted effect of over 50% in size; note: potency is the fitted concentration of half-maximal effect). In a few lines:
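Viability counter screen: HRE-bla ME-180 cells plated 5 hrs before compound addition, treated 17 hrs at 37C and 5% CO2, then CellTiter-Glo added after the FRET reporter read; luminescence after 30 min.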

Experiment [16] is described as follows: qHTS assay to identify small molecule agonists of the estrogen related receptor (ERR) signaling pathway from Tox21 library (AID 1224849; calls by dose curve; note: nearly all actives have a fitted effect of over 15% in size). As to conditions: ERR reporter cell line, ONE-Glo luciferase, 18 h; at 92.4 µM (top of the series) unless noted. The method in brief: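 Quantitative HTS in agonist format: NTP ERR cell line, compounds transferred in DMSO after 6 h plating, 18 h incubation at 37 C, ONE-Glo luminescence endpoint.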

Experiment [17] can be described thus: qHTS RealTime-Glo MT Cell Viability Assay in HEK293 cells - 32 hour (AID 1224868). Note: nearly all actives have a fitted effect of over 50% in size. Note: potency is the fitted concentration of half-maximal effect. In a few lines: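 Homogeneous bioluminescent viability format in HEK293 cells (600 cells/well). Following 5 h at 37 C/5% CO2, 23 nL compound was pintooled; the signal was measured repeatedly during 40 h incubation.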
Experiment [18] in a line: qHTS RealTime-Glo MT Cell Viability Assay in HepG2 cells - 40 hour (AID 1224870). Note: nearly all actives have a fitted effect of over 50% in size. Note: potency is the fitted concentration of half-maximal effect. In a few lines:
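Real-time viability: cells seeded at 600 per well together with NanoLuc and cell-permeant prosubstrate, compounds added after 5 h incubation. Luminescence tracked at 0, 8, 16, 24, 32 and 40 h of exposure.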

Experiment [19] can be described thus: qHTS assay to identify small molecule agonists of the hypoxia (HIF-1) signaling pathway (AID 1224846; active = well fitted activation curve with a large enough effect in the signal ratio in the repeat runs, not every such curve was filed as active; the % refers to the signal ratio). The method in brief:
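Agonist mode reporter screen. ME-180 cells stably expressing bla under HRE control received test compounds in DMSO for 17 hrs (37C, 5% CO2), and beta-lactamase activity was then detected with the CCF4-AM FRET substrate.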

Experiment [20] is described as follows: qHTS assay to identify small molecule antagonists of the constitutive androstane receptor (CAR) signaling pathway - cell viability counter screen (AID 1224837). Note: nearly all actives have a fitted effect of over 45% in size. In a few lines: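 Cells are seeded, rested 4 hr at 37 C/5% CO2, dosed with compound (15-point series) and 50 nM CITCO, incubated a further 23 hr, and then CellTiter-Fluor reagent is added before fluorescence is read. The line is HepG2 with stable hCAR and CYP2B6-2.2kb.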
% is set by controls: 0 for no effect and ±100 for the full control effect.

Nuclear receptor subfamily 1 group I member 3 (Homo sapiens), sequence (Q14994 whole entry, looked up): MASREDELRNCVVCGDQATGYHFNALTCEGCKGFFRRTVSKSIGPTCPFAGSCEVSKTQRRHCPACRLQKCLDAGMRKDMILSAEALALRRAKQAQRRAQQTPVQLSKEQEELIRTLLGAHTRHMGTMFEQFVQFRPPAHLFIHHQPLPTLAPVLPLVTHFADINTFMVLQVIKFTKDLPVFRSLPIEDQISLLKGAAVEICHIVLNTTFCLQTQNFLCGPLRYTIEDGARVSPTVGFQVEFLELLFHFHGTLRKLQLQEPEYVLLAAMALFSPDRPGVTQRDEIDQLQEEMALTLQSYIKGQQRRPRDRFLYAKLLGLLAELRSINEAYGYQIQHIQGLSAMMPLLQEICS
Thyrotropin receptor (Homo sapiens), sequence (P16473 whole entry, looked up): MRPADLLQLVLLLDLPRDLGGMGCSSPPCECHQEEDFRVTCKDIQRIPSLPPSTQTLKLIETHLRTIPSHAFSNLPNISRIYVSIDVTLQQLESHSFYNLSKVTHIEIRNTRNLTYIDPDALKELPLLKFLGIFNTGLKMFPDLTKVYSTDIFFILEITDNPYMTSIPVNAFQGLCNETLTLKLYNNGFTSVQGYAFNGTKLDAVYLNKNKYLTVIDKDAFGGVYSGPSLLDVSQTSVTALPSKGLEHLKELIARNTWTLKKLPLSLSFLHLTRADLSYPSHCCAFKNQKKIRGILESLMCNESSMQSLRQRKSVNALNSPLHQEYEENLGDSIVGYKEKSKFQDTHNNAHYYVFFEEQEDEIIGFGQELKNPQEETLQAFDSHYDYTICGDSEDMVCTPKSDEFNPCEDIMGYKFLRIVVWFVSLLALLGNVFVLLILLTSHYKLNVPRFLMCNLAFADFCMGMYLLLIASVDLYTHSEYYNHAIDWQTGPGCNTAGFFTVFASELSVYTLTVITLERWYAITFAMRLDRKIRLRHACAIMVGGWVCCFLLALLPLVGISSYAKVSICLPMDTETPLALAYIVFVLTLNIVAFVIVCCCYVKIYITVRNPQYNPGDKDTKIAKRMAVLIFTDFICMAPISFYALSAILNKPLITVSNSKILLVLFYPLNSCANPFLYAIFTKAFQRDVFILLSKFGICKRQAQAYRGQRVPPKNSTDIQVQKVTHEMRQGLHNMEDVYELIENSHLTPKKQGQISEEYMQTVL
Luciferin 4-monooxygenase (Photinus pyralis), sequence (P08659 whole entry, looked up): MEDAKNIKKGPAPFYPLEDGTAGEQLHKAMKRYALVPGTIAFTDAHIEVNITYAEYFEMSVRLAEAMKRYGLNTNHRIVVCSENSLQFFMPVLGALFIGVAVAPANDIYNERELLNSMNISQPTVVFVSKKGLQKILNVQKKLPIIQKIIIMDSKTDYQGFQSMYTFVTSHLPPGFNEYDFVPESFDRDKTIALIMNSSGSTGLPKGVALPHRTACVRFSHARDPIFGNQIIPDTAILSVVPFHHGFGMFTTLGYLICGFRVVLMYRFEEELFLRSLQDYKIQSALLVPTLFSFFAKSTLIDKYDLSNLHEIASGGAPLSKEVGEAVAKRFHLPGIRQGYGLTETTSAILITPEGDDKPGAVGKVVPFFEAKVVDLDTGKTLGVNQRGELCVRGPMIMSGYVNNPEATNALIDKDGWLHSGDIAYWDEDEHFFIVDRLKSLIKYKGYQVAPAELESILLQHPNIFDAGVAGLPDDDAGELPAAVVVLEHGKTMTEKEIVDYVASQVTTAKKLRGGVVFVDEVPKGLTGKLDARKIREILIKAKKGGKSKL

For the compound `OC(c1ccc(Cl)cc1)(c1ccc(Cl)cc1)C(Cl)(Cl)Cl`, the Potency result in experiment [1], in experiment [2], in [3], in experiment [4], in experiment [5] and in [6] was “inactive” each time. Also, the Potency entry in experiment [7], in experiment [8], in experiment [9] and in experiment [10] was “inactive” throughout.

`C[C@@H]1O[C@@H](O[C@H]2C[C@@H](O)[C@]3(CO)[C@H]4[C@H](O)C[C@]5(C)[C@@H](C6=CC(=O)OC6)CC[C@]5(O)[C@@H]4CC[C@]3(O)C2)[C@H](O)[C@H](O)[C@H]1O`: the Potency in experiment [1] was 91.9 nM (active) and 84.1 nM (active); in experiment [3] it was 231 nM (active) and 266 nM (active); in experiment [4], 146 nM (active) and 168 nM (active). Moreover, the Potency entry in experiment [2], in experiment [11], in experiment [12], in experiment [13] and in experiment [10] was “inactive” in each case.

On to `Clc1ccc(CSC(Cn2ccnc2)c2ccc(Cl)cc2Cl)cc1` (stereo not given), for which the results for the Potency in experiment [1], in experiment [5] and in [13] were 15 µM (active), 29.8 µM (active) and 49.2 µM (active), respectively. The Potency result in [2], in [3], in experiment [14] and in [10] was “inactive” throughout.

For `S=C=Nc1cccc2ccccc12`, the Potency in experiment [1] was 67.9 µM (active); in experiment [3], 67.9 µM (active); in experiment [15], 48.5 µM (active). Besides, the Potency entry in experiment [2], in experiment [5], in [9], in experiment [17], in experiment [10] and in [18] was “inactive” throughout. In experiment [16], the activity change, positive = activation was -54.3%.

Consider `CC(C)(C)C(O)/C(=C\c1ccc(Cl)cc1Cl)n1cncn1` (stereo not given), for which the Potency is 65.9 µM (active) in [1]; 74 µM (active) in experiment [3]; 58.7 µM (active) in [5]; 29.4 µM (active) in experiment [6]; 122 µM (active) in experiment [13]; 33 µM (active) in [8]. The Potency in experiment [17] is 29.7 µM (active). Besides, the Potency result in experiment [2], in [4], in experiment [7], in experiment [15], in experiment [12] and in experiment [10] was “inactive” throughout. In addition, the compound was classed as inactive in experiment [19]. Besides, in experiment [16], the activity change, positive = activation is -63.4%.

In the case of `C[C@]12CC[C@H](O)C[C@H]1CC[C@@H]1[C@@H]2C[C@@H](O)[C@]2(C)[C@@H](C3=CC(=O)OC3)CC[C@]12O`, the Potency was 0.77 µM (active) in experiment [1]; 1.22 µM (active) in experiment [4]; 3.86 µM (active) in experiment [6]; 11 µM (active) in [15]; 3.06 µM (active) in [8]; 0.692 µM (active) in [17]. Moreover, the Potency entry in experiment [2], in [11], in experiment [7], in [14], in [12] and in experiment [13] was “inactive” throughout. In addition, the Potency entry in [9], in [10] and in experiment [18] was “inactive” each time.

On to `CCCOCC(=Nc1ccc(Cl)cc1C(F)(F)F)n1ccnc1`, for which the Potency is 54.4 µM (active) in [1], 48.5 µM (active) in experiment [11], 54.4 µM (active) in experiment [14] and 48.9 µM (active) in experiment [17]. The Potency entry in experiment [2], in [4] and in experiment [15] was “inactive” throughout. For the same compound, the call in experiment [19] was inactive.

Regarding `Cn1cc(C2=C(c3cn(C4CCN(Cc5ccccn5)CC4)c4ccccc34)C(=O)NC2=O)c2ccccc21`, the Potency in [1] was 11.9 µM (active). In addition, the Potency entry in [2], in experiment [20], in experiment [5], in experiment [7], in experiment [14] and in experiment [15] was “inactive” each time. Besides, the Potency result in experiment [12] and in [10] was “inactive” each time. Besides, the outcome in experiment [19] was inactive. In addition, the activity change, positive = activation in [16] is -11.8% [at 42.5 µM].

For `Clc1ccc(CCC(Cn2ccnc2)Sc2c(Cl)cccc2Cl)cc1` (stereo not given), the Potency in [1] is 29.8 µM (active); in experiment [11], 29.8 µM (active); in [15], 23.9 µM (active); in experiment [8], 18.8 µM (active); in experiment [17], 9.52 µM (active). Further, the Potency result in experiment [2], in [3] and in [4] was “inactive” in each case. Further, the activity change, positive = activation in [16] is -61.6% [at 42.5 µM].

As for `O=CC(Br)(Br)Br`, the Potency in experiment [1] is 24.3 µM (active); in experiment [2] it was 17.8 µM (active); in experiment [3] it was 30.5 µM (active); in experiment [4], 30.5 µM (active); in experiment [5], 15.3 µM (active); in [14], 30.5 µM (active). In addition, the Potency was 31.8 µM (active) in [12], 48.8 µM (active) in [9], 2.45 µM (active) in experiment [17] and 43.5 µM (active) in experiment [18]. In addition, the Potency result in experiment [11] and in experiment [10] was “inactive” in each case.

The values above are taken from PubChem BioAssay (Tox21).
